Screening results deposited in PubChem BioAssay by The Scripps Research Institute Molecular Screening Center.
FBW7 act: human FBW7 E3 ligase activation, primary screen; Q969H0; AlphaScreen FBW7–phospho-cyclin E peptide binding, activator screen; AID 1259310; 650,000 compounds, 0.13% hits; normalized activity (activation), % at 26.1 µM; in the data active = normalized activity above about 1.9%;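 also: purified mutant Fbw7 with reduced substrate affinity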
GPR151 activ: activators of human GPR151 | Q8TDV0 | PathHunter beta-arrestin GPR151 cells, luminescence | activation, % at 11.2 µM | 650,000 compounds, 1% hits | AID 1508602; in the data active = activation above about 4.9%;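 also: 0% = median of compound wells and 100% = cells with positive control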
Target sequence (Q8TDV0 whole entry, looked up): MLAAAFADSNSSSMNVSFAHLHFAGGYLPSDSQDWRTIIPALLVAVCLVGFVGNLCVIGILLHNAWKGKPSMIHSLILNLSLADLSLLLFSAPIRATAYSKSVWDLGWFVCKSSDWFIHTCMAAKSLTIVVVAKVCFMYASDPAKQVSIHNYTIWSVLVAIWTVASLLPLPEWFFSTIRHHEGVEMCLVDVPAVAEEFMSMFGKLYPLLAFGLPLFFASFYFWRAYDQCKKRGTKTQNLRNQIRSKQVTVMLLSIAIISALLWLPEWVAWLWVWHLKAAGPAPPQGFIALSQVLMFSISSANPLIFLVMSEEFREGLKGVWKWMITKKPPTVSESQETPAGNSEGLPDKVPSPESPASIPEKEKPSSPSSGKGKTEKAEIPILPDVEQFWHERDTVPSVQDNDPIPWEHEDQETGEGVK
MITF primary: human MITF inhibition, primary screen; 650,000 compounds, 0.91% hits; AID 1259374; AlphaScreen MITF homodimerization, bead proximity signal; inhibition, % at 2.6 µM; O75030; in the data active = inhibition above about 50%;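 also: 0% = vehicle wells with protein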
TEAD-YAP block: TEAD-YAP interaction inhibition; HEK-TIYL cells, TEAD-Gal4/YAP UAS-luciferase luminescence; inhibition, % at 9.12 µM; 640,000 compounds, 1.4% hits; AID 1259422; in the data active = inhibition above about 32%;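 also: 0% = median of test compound wells and 100% = reference inhibitor wells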
GPR151 confirm: confirmation of human GPR151 activators. GPR151 PathHunter beta-arrestin cells, luminescence, 90 min; % of EA-reagent control over plate median. AID 1508609. activation, % at 11.2 µM. 6,700 tested, under 10 active. shares compounds with GPR151 activ;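 active = mean percent activation across replicates above the confirmation screen cutoff of 4.91%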
GPR119 counter: GPR119 activation, counter-screen for GPR151 activators. shares compounds with GPR151 activ. GPR119 PathHunter beta-arrestin cells, luminescence, 90 min; 0 = compound-well median, 100 = enzyme-acceptor control. activation, % at 11.2 µM. 6,700 compounds, 0.3% hits;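 active = mean percent activation in the counterscreen above 29.09%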;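 also: counterscreen on off-target GPR119 to flag nonselective hits from the GPR151 activator screen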
* = called active by the depositor; . = no result shown; ! = repeats disagree. Sampled rows, rich in hits. Any-hit rate of the full collection: about 3.5%.

SMILES | FBW7 act | GPR151 activ | MITF primary | TEAD-YAP block | GPR151 confirm | GPR119 counter
CCC(C)NCCOc1ccccc1C (centres undefined) | 0 | 0 | 23 | 10 | . | .
Cc1ccc(C(=O)CSc2nc(N)cc(=O)[nH]2)cc1C | 0 | 5.9* | -10 | -6 | 1 | 3
CC(C)N(CCNc1nc(NCc2cccnc2)nc2nc[nH]c12)C(C)C | 0 | 6.2* | -4 | 4 | 0 | -2
CCN1CCc2c(sc(NC(=O)c3ccc(S(=O)(=O)N4CCCC(C)C4)cc3)c2C(=O)OC)C1 (centres undefined) | 0 | 5.3* | 8 | 2 | 2 | 15
Cc1c(Cl)cccc1NC(=O)NC1(C(F)(F)F)Oc2ccccc2O1 | 0 | 1 | 5 | -10 | . | .
CCOc1ccc(NC(=O)C2=CCN(S(=O)(=O)c3ccccc3)CC2)cc1 | 0 | 5.4* | -4 | -4 | 0 | 2
O=C(CCCCCn1c(=S)[nH]c2cc3c(cc2c1=O)OCO3)NCc1cccnc1 | 0 | 5.9* | 0 | -5 | 2 | 6
N#CC1=C(S)N(c2ccccc2)C(c2ccco2)NC1=O (centres undefined) | 0 | 0 | -3 | -5 | . | .
Cn1c(COc2ccc(Cl)cc2)nnc1SCC(=O)NCC(F)(F)F | 0 | 5.1* | 3 | 0 | 2 | 4
CCC(=O)Oc1ccc2c(-c3cc4ccccc4oc3=O)cc(=O)oc2c1 | 0 | 5.4* | -10 | -7 | 0 | 10
COc1cccc(C(=O)N[C@H]2C[C@H]3C(=O)N[C@H](CO)C(=O)N3C2)c1 | 0 | 0 | -10 | -2 | . | .
CCc1nnc2n1N(C(C)=O)C(c1ccc(Cl)c(Cl)c1)=C(C(C)=O)S2 | 0 | 7.1* | 11 | 17 | 1 | 2
O=C(Nc1ccccc1Br)c1c(O)c2cccc3c2n(c1=O)CC3 | 0 | 5.4* | -15 | 4 | -1 | -10
Cc1nc(-c2coc3cc(O)cc(O)c3c2=O)cs1 | 0 | -5 | -13 | -34 | . | .
Cc1cc(C)n(CCNc2nncc(-c3ccc4c(c3)OCO4)n2)n1 | 0 | 0 | 2 | 28 | . | .
CC(=O)OC[C@H]1O[C@H](C#Cc2ccc(C(C)(C)C)cc2)C=C[C@@H]1OC(C)=O | 0 | 0 | -2 | . | . | .
Nc1nc(-c2cccnc2)nn1C(=O)c1ccc(Cl)cc1 | 0 | -1 | 4 | -11 | . | .
CCC(C)CC(=O)Nc1nc2c(s1)C(=O)CC(C(=O)N(C)C(C)C)C2 (centres undefined) | 0 | 7.1* | -1 | -7 | 0 | 1
CC(O)CNC(=O)C1CCN(Cc2ccc(OCc3ccccc3)cc2)CC1 (centres undefined) | 1 | 1 | 34 | -14 | . | .
Cc1ccc(/C=N/n2c(C)n[nH]c2=S)o1 | 0 | 6.4* | -5 | 4 | 1 | -2
COc1ccccc1CNC(=O)CCc1cn(C)c2ccccc12 | 0 | 5.9* | -2 | -4 | 0 | 0
COc1ccc(CN2C[C@@H]3C[C@@H](c4cccc5nonc45)N4CCC[C@@]34C2=O)cc1 | 0 | 0 | 11 | -1 | . | .
COc1ccc(N2CC(NC(=O)Nc3ccccc3C(N)=O)CC2=O)cc1OC (centres undefined) | 0 | 5.4* | -13 | -6 | 1 | -2
COc1cc(-c2nnc(COC(=O)CN3C(=O)NC(C)(C)C3=O)o2)cc(OC)c1OC | 0 | -2 | -8 | 6 | . | .
Cc1ccc(-c2csc3nc4c5ccccc5c(NCCOCCO)nn4c(=O)c23)cc1 | 1 | 8.4* | 7 | 0 | 1 | 2
SMILES | FBW7 act | GPR151 activ | MITF primary | TEAD-YAP block | GPR151 confirm | GPR119 counter
COCC(=O)NCCNc1nc2ccc(OC)cc2cc1C#N | 0 | 7.2* | 6 | -11 | 1 | -1
O=C(Nc1cccc2ccccc12)C1CC(=O)N(c2cccc(Cl)c2)C1 (centres undefined) | 0 | 6.9* | 7 | -1 | 0 | 6
O=C1N(Cc2cccc(F)c2)c2ccccc2C12OCCS2 (centres undefined) | 0 | 3 | 8 | -16 | . | .
CC1=C(C(=O)Nc2cc(C)ccn2)C(c2cc(C)sc2C)C2=C(CC(c3ccccc3)CC2=O)N1 (centres undefined) | 0 | 0 | -5 | 8 | . | .
CC(C)NCCOCCOc1cccc(Cl)c1 | 0 | 8.4* | 42 | 6 | -1 | -13
COc1cc2nc(Oc3ccccc3)nc(Nc3ccc(NC(C)=O)cc3)c2cc1OC | 0 | 7.4* | 14 | 23 | 0 | 0
Cc1ccc2c(c1)cc(CN(Cc1ccco1)S(=O)(=O)c1ccccc1)c1nnnn12 | 0 | 6.7* | -12 | -11 | 0 | 5
CCNC(=O)C(C)Oc1ccc(Cl)cc1C (centres undefined) | 0 | 5.5* | -8 | 2 | 0 | 5
CCOc1ccc2[nH]c(=O)c(CN(Cc3ccc(OC)cc3)C(=O)N(C)C)cc2c1 | 0 | 8.3* | 1 | 4 | 0 | 15
CC(C)OC(=O)C1C2C=CC3(CN(Cc4ccccc4)C(=O)C13)O2 (centres undefined) | 0 | 5.5* | -1 | -2 | -2 | -8
Cc1noc(C)c1-c1nc(NCCO)c2ncn(-c3ccsc3)c2n1 | 0 | 1 | 4 | 23 | . | .
COCCNCCOc1ccc(C)cc1C | 0 | 8.1* | 35 | -4 | 2 | 17
COc1cccc(C2C(C#N)=C(N)Oc3cc(N)ccc32)c1OC (centres undefined) | 0 | 1 | 17 | 2 | . | .
O=C(N/N=C/c1cc(Br)cc([N+](=O)[O-])c1O)c1cccc2ccccc12 | 1 | 0 | 7 | 0 | . | .
COCCN1C=C(C(=O)OC)C(c2cccc(OC)c2OC(C)C)C(C(=O)OC)=C1 | 0 | 11* | 12 | -3 | 1 | 0
COC(=O)NNC(=S)Nc1ccc(S(=O)(=O)Nc2ncccn2)cc1 | 0 | 0 | -4 | -3 | . | .
CCOC(=O)N1CCN(c2c(N3CCN(c4cccc(C)c4)C(C)C3)c(=O)c2=O)CC1 (centres undefined) | 0 | -1 | 0 | -7 | . | .
COc1ccc(CN2CCOc3ccc(CN4C[C@@H](C)O[C@@H](C)C4)cc3C2)cc1OC | -1 | 2 | 12 | 9 | . | .
COc1ccc(C(=O)NC(=S)NC2CCS(=O)(=O)C2)cc1 (centres undefined) | 0 | 0 | 38 | 2 | . | .
Cn1nnc2cc(NC(=O)NCc3ccccc3)ccc21 | 0 | 6.3* | 10 | -9 | 0 | -3
Cc1ccccc1C(=O)NC(=S)Nc1nc(-c2ccccc2)cs1 | 0 | 0 | 6 | 3 | . | .
CCOC(=O)C1CCN(c2nc(-c3ccc(Br)cc3)nc3ccccc23)CC1 | 0 | 1 | 0 | 7 | . | .
Cc1cc(NC(=O)c2cnn3cc(Br)cnc23)no1 | 0 | -1 | 5 | -18 | . | .
CCC(C)NC(=O)CSc1nc(NCCc2ccc(OC)c(OC)c2)c2ccccc2n1 (centres undefined) | 0 | -1 | -5 | -2 | . | .
